# Sm TGR inh: qHTS Assay for the Inhibitors of Schistosoma Mansoni Peroxiredoxins. Schistosoma mansoni thioredoxin glutathione reductase (TGR), Q962Y6. purified TGR, DTNB reduction, TNB absorbance 405 nm. Potency, µM (highest dose often 114 µM), inactives show at the top dose activity change, negative = inhibition, usual class: inhibitors. 360,000 tested, 3% active. AID 485364, 2010; further: nearly all actives have a fitted effect of over 60% in size
#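 Kinetic colorimetric format: TGR-catalysed, NADPH-driven DTNB reduction monitored via TNB absorbance. Enzyme dispensed at 20 nM; compound exposure 15 min at room temperature before reaction start.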
# AmpC inh detg: qHTS Inhibitors of AmpC Beta-Lactamase (assay with detergent). AmpC hydrolysis of nitrocefin, absorbance 480 nm, 0.01% Triton. Potency, µM (doses to about 114 µM), inactives show at the highest dose activity change, negative = inhibition, hits mostly inhibitors. 370,000 tested, 0.041% active;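 further: 0% = no-compound wells and -100% = no-enzyme wells; nearly all actives have a fitted effect of over 25% in size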
# Target sequence (P00811 whole entry, looked up): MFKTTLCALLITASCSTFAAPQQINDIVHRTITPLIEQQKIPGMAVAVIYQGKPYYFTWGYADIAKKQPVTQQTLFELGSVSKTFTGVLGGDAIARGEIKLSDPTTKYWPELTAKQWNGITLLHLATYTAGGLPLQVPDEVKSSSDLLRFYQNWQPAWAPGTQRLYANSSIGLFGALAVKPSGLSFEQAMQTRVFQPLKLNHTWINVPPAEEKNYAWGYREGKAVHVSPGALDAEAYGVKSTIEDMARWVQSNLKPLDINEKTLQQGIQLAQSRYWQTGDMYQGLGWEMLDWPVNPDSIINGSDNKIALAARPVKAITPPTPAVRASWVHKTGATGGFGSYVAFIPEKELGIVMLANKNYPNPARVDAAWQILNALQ
#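 20 mM phosphate pH 7.0 + 0.01% (detergent screen) or 0.0001% Triton X-100; 5.3 nM AmpC reagent; cpd preinc 15 min RT; nitrocefin (800 uM stock) to start; A480 q20 s × 4 min; Activity was normalised to no-enzyme and no-compound control wells.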
# RE007 growth inh: qHTS Assay for Inhibitors of the HIV-1 protein Vpr; 360,000 tested, 0.21% active; S. pombe RE007 Vpr strain, BacTiter-Glo ATP luminescence, 24 h; Potency, µM (highest dose often 92.2 µM), inactives show at the top dose activity change, negative = less growth, actives largely listed as inhibitors; active means well fitted falling curve with a large enough effect; inconclusive means small, poorly fitted or top-dose-only effect; inactive means no such curve, though single readings can be large or run the other way; further: nearly all actives have a fitted effect of over 50% in size
#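 Fission yeast RE007 carrying one integrated HIV-1 vpr copy, seeded at OD 0.01 in PMG+AL medium with 23 nL pinned compound. Grown 24 h at 30 degrees; viability read by BacTiter-Glo luminescence after 5 min.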
# AmpC inh no detg: qHTS Inhibitors of AmpC Beta-Lactamase (assay without detergent). Potency, µM (top dose mostly 57.1 µM), for inactives: at the highest dose activity change, negative = inhibition, most hits filed as inhibitors. 330,000 tested, 0.52% active. P00811. AmpC nitrocefin hydrolysis, absorbance 480 nm, 0.0001% Triton;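 further: plate controls were no compound for no effect and no enzyme for full effect; nearly all actives have a fitted effect of over 20% in size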
#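 AmpC (5.3 nM in the dispensed reagent) in 20 mM phosphate pH 7.0 with 0.01% (detergent screen) or 0.0001% Triton X-100 was preincubated with compounds for 15 min at room temperature. Nitrocefin was then added from an 800 uM solution, and hydrolysis was followed at 480 nm.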
# AMA1 RON2 block: qHTS for Inhibitors of AMA1-RON; Towards Development of Antimalarial Drug Lead: Primary Screen. Potency, µM (highest dose often 58.2 µM), without a hit: at the highest dose activity change, negative = inhibition, hits mostly inhibitors. Plasmodium falciparum AMA1 (3D7) - RON2 peptide interaction. 360,000 tested, 0.2% active. AlphaScreen AMA1-biotinylated RON2 peptide binding;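 further: 0% = vehicle wells and -100% = peptide control; nearly all actives have a fitted effect of over 45% in size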
#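 AMA1 (3D7) with his tag at 25 nM final met compounds first, then biotinylated RON2 peptide at 25 nM; detection used donor plus acceptor beads, 10 µg/mL apiece, read by AlphaScreen after 30 min at room temperature.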
# Active calls of the source: *; ? = inconclusive; . = no result shown; [ ] = dose if it differs, or a comment. In the library only some 3.2% were active in any assay of this set; here they are far more common. Unless noted, the call rests on the fitted dose curve; in most records, active means well fitted curve in the direction sought with a large enough effect; inconclusive means small, poorly fitted or top-dose-only effect, or another doubt; inactive means no such curve, though single readings can be large; an effect the other way counts as inactive or inconclusive. Unless noted, on the % scale 0 is the no-effect control and ±100 the full control effect; potency means the concentration at half of the fitted maximal effect.
SMILES,Sm TGR inh,AmpC inh detg,RE007 growth inh,AmpC inh no detg,AMA1 RON2 block
CCOC(=O)c1c(C)[nH]c(C)c1S(=O)(=O)N1CCCC(C(=O)N2CCN(c3cccc(C)c3C)CC2)C1 (centres undefined),3%,-7%,.,.,.
COc1ccc(C(c2nnnn2CCc2ccccc2)N2CCN(C)CC2)cc1OC (centres undefined),89µM*,-2%,9%,1%,-7%
CCN(CC)S(=O)(=O)c1cccc(C(=O)NCCc2ccccc2)c1,.,.,15%,.,1%
O=C(CCCn1c(=O)c2sccc2n(Cc2ccc(Cl)cc2)c1=O)NCc1ccc2c(c1)OCO2,6%,14%,.,.,.
COc1ccc(N2C(N)=C(C#N)C(c3cc(CN4CCOCC4)cs3)C3=C2CCCC3=O)cc1 (centres undefined),-13%,8%,.,.,.
CNC(=S)N(Cc1ccco1)Cc1cc2cc(OC)ccc2[nH]c1=O,7%,1%,-3%,50%,-8%
Cn1ncc2cc(NC(=S)NC(=O)c3ccccc3)ccc21,18µM*,-13%,5%,-14%,8%
CCOc1ccccc1-c1ccc(C(=O)NCc2ccccc2)o1,?,-19%,-7%,-19%,-24%
O=c1[nH]c2ccc(Br)cc2c(-c2ccccc2)c1N1CCOCC1,3%,?,6%,1µM*,-4%
COc1cc(CN2CCN(C(=O)CC(C)C)CC2)cc(OC)c1O,13µM*,-18%,7%,6%,-21%
COc1cc2cnc(-c3ccccc3)c(-c3ccc([N+](=O)[O-])cc3)c2cc1OC,-25%,0%,-11%,-16%,2%
COc1ccc(C2CC(c3ccco3)n3ncnc3N2)cc1 (centres undefined),-2%,?,5%,-9%,7%
CCCn1c(CC)nc([N+](=O)[O-])c1Sc1ccc(F)cc1,45µM*,5%,-6%,-34%,-10%
CCCN1CCC(=O)N([C@H](CSc2ccc(OC)cc2)Cc2ccccc2)CC1,20µM*,-9%,5%,174%,-5%
COc1ccc(C(c2c(O)ccc3ccccc23)N2CCOCC2)c(OC)c1 (centres undefined),3.5µM*,-18%,-5%,-6%,?
CN(C)c1ccc(C=c2c3ccccc3n3c2cc(-c2ccccc2)[n+]3C)cc1,.,.,?,.,32µM*
O=C(/C=C/Sc1ccc(C(F)(F)F)cn1)c1ccccc1,89µM*,4%,2%,-27%,-5%
COC(=O)c1cc2sc(C)cc2n1CC(=O)Nc1cccc(SC)c1,0%,21%,.,.,.
COc1ccc(N(CC(=O)NCc2ccco2)S(=O)(=O)c2ccc(OC)c(OC)c2)cc1,-3%[11.4 µM],-15%,-7%,24%,-8%
OC(CCN1CCCCC1)(c1ccccc1)c1ccccc1,1%,-3%,-7%[18.4 µM],-47%,-5%
NS(=O)(=O)c1ccc(NC(=O)COC(=O)c2cn(-c3ccccc3)nc2-c2ccc(F)cc2)cc1,0%,-8%,0%,13µM*,-5%
CC1CN(CCOCCOc2ccccc2-c2ccccc2)CC(C)O1 (centres undefined),?,-10%,-1%,109%,14µM*
O=C(N/N=C/c1ccco1)c1cnccn1,5%,-9%,-8%,-4%,12%
CC(=O)Nc1cccc(NC(=O)c2ccc(S(=O)(=O)NCc3ccco3)cc2)c1,.,.,10%,.,-13%
N#Cc1c(-c2ccco2)cc(-c2ccccc2)[nH]c1=O,8.9µM*,-7%,3%,-43%,-7%
Cc1ccc(Cl)cc1NC(=O)Nc1cccs1,-5%,0%,-15%,14µM*,-1%
C=CCc1cc(OC)ccc1OCCN1CC(C)OC(C)C1 (centres undefined),1%,-10%,-14%,21%,13µM*

# Screening data as filed in PubChem.
